The results in this text go back to PubChem BioAssay (EPA / NIEHS).

The nature of test [1]: ATG_TAL_CIS: Attagene CIS-FACTORIAL HepG2 Assay for human TAL Basal Promoter (AID 2282966; active = hit-call score of the fitted dose curve at least 0.9, where 1 is the maximum; inactive = score below 0.9;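 note: background control endpoint measuring basal TAL promoter reporter mRNA not a specific factor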). The following applies: HepG2 Attagene cis-factorial TAL promoter reporter; actives raise or lower the signal. A digest of the protocol:
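HepG2 cells were transiently transfected with promoter-driven multiplexed reporter units and dosed for 24 h. Reporter mRNA was measured by RT-PCR with capillary electrophoresis fluorescence; bidirectional fits used DMSO as baseline, serving as a background control.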

Test [2] is described as follows: ATG_TGFb_CIS: Attagene CIS-FACTORIAL HepG2 Assay for human Transforming Growth Factor (TGF) (AID 2282967; active = hit-call score of the fitted dose curve at least 0.9, where 1 is the maximum; inactive = score below 0.9). The following applies: HepG2 Attagene CIS TGFb reporter, mRNA transcription; actives raise or lower the signal. A digest of the protocol: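 Cells were dosed for 24 hours, after which total RNA was reverse-transcribed and reporter sequences amplified, labeled and sized by capillary electrophoresis. Activity was fitted in both directions against DMSO.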

The nature of test [3]: ATG_VDRE_CIS: Attagene CIS-FACTORIAL HepG2 Assay for human Vitamin D Receptor Element (VDRE) (AID 2282968; active = hit-call score of the fitted dose curve at least 0.9, where 1 is the maximum; inactive = score below 0.9). The following applies: HepG2 VDRE cis-reporter transcription, actives raise or lower the signal. A digest of the protocol:
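Reporter mRNA induction, quantified by capillary electrophoresis of fluorescently labelled RT-PCR products, was read 24 h after dosing HepG2 cells carrying transiently transfected cis-regulated reporter units; gain or loss relative to DMSO.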

In test [4] the target is Nuclear receptor subfamily 1 group I member 3 (Homo sapiens) (UniProt Q14994). Nature of the test: ATG_CAR_TRANS: Attagene TRANS-FACTORIAL HepG2 Assay for human Constitutive Androstane Receptor (CAR) (AID 2282969).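 Note: activators raise reporter mRNA above DMSO so AC50 marks induction.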 The following applies: HepG2 Attagene TRANS-FACTORIAL CAR reporter. A digest of the protocol: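 Readout is reporter mRNA induction, quantified by fluorescent primer extension and capillary electrophoresis after RT-PCR. Cells were HepG2 transiently carrying chimeric NR-Gal4 constructs with GAL4-UAS reporters, treated for 24 h; activity scored upward from DMSO.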

Test [5] addresses Estrogen receptor (Homo sapiens) (UniProt P03372). The test can be described thus: ATG_ERa_TRANS: Attagene TRANS-FACTORIAL HepG2 Assay for human Estrogen Receptor alpha (ERa) (AID 2282970). The following applies: HepG2 Attagene TRANS ERa GAL4 reporter, mRNA. A digest of the protocol: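 HepG2 cells transiently transfected with multiplexed GAL4-UAS reporter units; ERa activity read via exogenous chimeric NR-Gal4 protein. After 24 hour compound exposure, reporter mRNA measured by RT-PCR with 6-FAM labelling and capillary electrophoresis; gain-of-signal fitted relative to DMSO.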

Test [6] has as its target Steroid hormone receptor ERR1 (Homo sapiens) (UniProt P11474). Nature of the test: ATG_ERRa_TRANS: Attagene TRANS-FACTORIAL HepG2 Assay for human Estrogen-Related Receptor alpha (ERRa) (AID 2282971). As to conditions: HepG2 Attagene TRANS reporter, ERRa transactivation. In a few lines:
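HepG2 cells transiently transfected with multiplexed GAL4-UAS reporter units reading chimeric ERRa-Gal4 activity; 24 h compound exposure. Reporter mRNA measured by RT-PCR, 6-FAM labelling, HpaI digest and capillary electrophoresis; gain of signal fitted versus DMSO baseline.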

In test [7] the target is X-box-binding protein 1 (Homo sapiens) (UniProt P17861). The test can be described thus: ATG_Xbp1_CIS: Attagene CIS-FACTORIAL HepG2 Assay for human X-box Binding Protein 1 (XBP1) (AID 2282972; active = hit-call score of the fitted dose curve at least 0.9, where 1 is the maximum; inactive = score below 0.9). The following applies: HepG2 XBP1 cis-element reporter, Attagene multiplex; actives raise or lower the signal. In a few lines: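 After a 24-hour chemical exposure of HepG2 cells carrying cis-regulated reporters, reporter mRNA levels are assessed. Quantification uses RT-PCR, 6-FAM labelling and capillary electrophoresis. Gain- or loss-of-signal is fitted against DMSO.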

Test [8] deals with Glucocorticoid receptor (Homo sapiens) (UniProt P04150). Nature of the test: ATG_GR_TRANS: Attagene TRANS-FACTORIAL HepG2 Assay for human Glucocorticoid Receptor (GR) (AID 2282978).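 Note: activators score as hits since higher reporter transcript over DMSO is fitted.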 As to conditions: HepG2 Attagene TRANS GR reporter, mRNA transcription. In a few lines: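 Readout is reporter transcript from a chimeric GR-Gal4 acting on GAL4-UAS in transfected human HepG2 liver cells after 24 h exposure, quantified by RT-PCR and capillary electrophoresis. Activation fitted upward against DMSO.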

Test [9] concerns the target Oxysterols receptor LXR-beta (Homo sapiens) (UniProt P55055). The test can be described thus: ATG_LXRb_TRANS: Attagene TRANS-FACTORIAL HepG2 Assay for human Liver X Receptor beta (LXRb) (AID 2282981). As to conditions: HepG2 Attagene TRANS GAL4-LXRb reporter, mRNA. In a few lines:
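Transient transfection HepG2 (multiplexed RTUs, GAL4-UAS); NR-Gal4 chimera; 24 h exposure; RNA → RT-PCR → 6-FAM primer extension → HpaI → CE; increase vs DMSO.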

A short description of test [10]: ATG_M_06_TRANS: Attagene TRANS-FACTORIAL HepG2 Assay for M06 Transcription Factor (Internal Marker) (AID 2282983).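 Note: reporter transcript level by RT-PCR then capillary electrophoresis fluorescence.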 As to conditions: HepG2 Attagene TRANS M06 internal marker reporter. A digest of the protocol: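 HepG2 cells transiently transfected with multiplexed GAL4-UAS reporter transcription units; after 24 h compound exposure, reporter mRNA measured by RT-PCR, FAM-labelled primer extension, HpaI digestion and capillary electrophoresis. Gain-of-signal fitted versus DMSO baseline; background control readout.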

A short description of test [11]: ATG_M_32_TRANS: Attagene TRANS-FACTORIAL HepG2 Assay for M32 Transcription Factor (Internal Marker) (AID 2282984). As to conditions: HepG2 Attagene TRANS M32 internal marker reporter. A digest of the protocol:
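Measures reporter mRNA induction in human HepG2 liver cells after 24 h chemical treatment. Transcripts from transiently transfected GAL4-UAS reporter units are amplified, fluorescently labelled and sized by capillary electrophoresis; gain of signal relative to DMSO.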

In test [12] the target is Nuclear receptor subfamily 4 group A member 2 (Homo sapiens) (UniProt P43354). Nature of the test: ATG_NURR1_TRANS: Attagene TRANS-FACTORIAL HepG2 Assay for human Nuclear Receptor Related Protein 1 (NURR1) (AID 2282985). As to conditions: HepG2 Attagene TRANS reporter, mRNA readout. A digest of the protocol: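 Transient transfection of HepG2, human liver cells, with multiple GAL4-UAS reporter transcription units. Cells dosed 24 h, RNA isolated, reverse-transcribed, PCR-amplified, FAM-labelled, HpaI-digested, sized by capillary electrophoresis. DMSO served as negative control.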

The target in test [13] is Transcriptional activator Myb (Homo sapiens) (UniProt P10242). Nature of the test: ATG_Myb_CIS: Attagene CIS-FACTORIAL HepG2 Assay for human Myeloblastosis (Myb) Proto-Oncogene Transcription Factor (AID 2282986; active = hit-call score of the fitted dose curve at least 0.9, where 1 is the maximum; inactive = score below 0.9). The following applies: HepG2 Attagene CIS-FACTORIAL Myb reporter transcription; actives raise or lower the signal. In a few lines: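 Reporter mRNA is quantified by RT-PCR and capillary electrophoresis 24 h after dosing HepG2 cells transfected with cis-regulated reporter units, which track endogenous transcription factor activity. Gain and loss of signal are fitted versus DMSO baseline.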

The target in test [14] is Nuclear respiratory factor 1 (Homo sapiens) (UniProt Q16656). The test can be described thus: ATG_NRF1_CIS: Attagene CIS-FACTORIAL HepG2 Assay for human Nuclear Respiratory Factor 1 (NRF1) Orphan Gene (AID 2282987; active = hit-call score of the fitted dose curve at least 0.9, where 1 is the maximum; inactive = score below 0.9). As to conditions: HepG2 NRF1 cis-element reporter, Attagene multiplex; actives raise or lower the signal. A digest of the protocol: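 Endogenous NRF1-driven reporter transcription in transfected HepG2 cells after 24 h treatment. Readout: RT-PCR products, 6-FAM labelled and resolved by capillary electrophoresis; changes fitted both directions relative to DMSO.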

Test [15] in a line: ATG_M_19_TRANS: Attagene TRANS-FACTORIAL HepG2 Assay for M19 Transcription Factor (Internal Marker) (AID 2282974). The following applies: HepG2 Attagene TRANS-FACTORIAL M19 internal marker reporter. In a few lines:
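Background-control readout: after 24 h chemical exposure of transfected HepG2 carrying GAL4-driven reporter units, RNA was reverse-transcribed, amplified, fluorescently labeled and sized by capillary electrophoresis; gain-of-signal fit against DMSO.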

Test [16] is described as follows: ATG_GAL4_TRANS: Attagene TRANS-FACTORIAL HepG2 Assay for GAL4 (Internal Marker) (AID 2282976). The following applies: HepG2 Attagene TRANS GAL4 internal marker reporter. A digest of the protocol:
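HepG2 cells transiently transfected with multiplexed GAL4-UAS reporter constructs were dosed for 24 h. Reporter mRNA was measured by RT-PCR, 6-FAM primer extension, HpaI digestion and capillary electrophoresis, and gain of signal was fitted relative to DMSO.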

In test [17] the target is Oxysterols receptor LXR-alpha (Homo sapiens) (UniProt Q13133). Nature of the test: ATG_LXRa_TRANS: Attagene TRANS-FACTORIAL HepG2 Assay for human Liver X Receptor alpha (LXRa) (AID 2282980). The following applies: HepG2 Attagene TRANS reporter, LXRa transactivation. In a few lines: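 HepG2 cells were transiently transfected with multiplexed reporter units driven by chimeric LXRa–GAL4 fusion proteins, then dosed for 24 h. Reporter mRNA was quantified by RT-PCR, fluorescent labelling and capillary electrophoresis; gain of signal fitted against DMSO baseline.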

The target in test [18] is Estrogen-related receptor gamma (Homo sapiens) (UniProt P62508). Nature of the test: ATG_ERRg_TRANS: Attagene TRANS-FACTORIAL HepG2 Assay for human Estrogen-Related Receptor gamma (ERRg) (AID 2282977).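 Note: hits increase reporter signal over DMSO so potencies reflect activators.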 As to conditions: HepG2 Attagene TRANS reporter, ERRg transactivation. A digest of the protocol: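 Transfect HepG2 with multiple GAL4-UAS reporter transcription units; dose chemicals 24 h; isolate RNA, reverse-transcribe with oligo(dT), PCR-amplify, label with 6-FAM, digest with HpaI; size fragments by capillary electrophoresis. DMSO serves as negative control.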

For test [19], the target named is Bile acid receptor (Homo sapiens) (UniProt Q96RI1). Nature of the test: ATG_FXR_TRANS: Attagene TRANS-FACTORIAL HepG2 Assay for Farnesoid X Receptor (FXR) (AID 2282979).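 Note: hits raise reporter mRNA above DMSO so AC50 marks FXR activation.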 The following applies: HepG2 Attagene TRANS FXR-GAL4 reporter transcription. A digest of the protocol:
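HepG2 cells transiently transfected with reporter constructs in which a chimeric FXR-GAL4 protein drives a GAL4-UAS reporter; 24 h compound exposure. Reporter mRNA measured by RT-PCR, FAM labelling, HpaI digestion and capillary electrophoresis; gain-of-signal versus DMSO.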

Test [20] has as its target Hepatocyte nuclear factor 4-alpha (Homo sapiens) (UniProt P41235). Nature of the test: ATG_HNF4a_TRANS: Attagene TRANS-FACTORIAL HepG2 Assay for human Hepatocyte Nuclear Factor 4 alpha (HNF4a) (AID 2282982). As to conditions: HepG2 HNF4a transactivation reporter, mRNA readout. In a few lines: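 Readout is fluorescent reporter-transcript fragments resolved by capillary electrophoresis after RT-PCR from HepG2 cells dosed for 24 h. Cells carried transfected GAL4-UAS reporter constructs measuring exogenous NR-GAL4 chimera activity; DMSO served as baseline.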

Each structure is given as a SMILES string. Values joined by “and” are separate entries in the source; they are usually repeats but may differ in a detail not shown here. Equal values may be shown once. Inconclusive results are not listed. Where a structure was tested more than once in an assay, its records may differ in their call. Active and inactive are the calls of the source. Rule for the calls, unless noted: active = hit-call score of the fitted dose curve at least 0.9, where 1 is the maximum; inconclusive = response in the unintended direction; inactive = score below 0.9.

Chain of Transcriptional activator Myb (Homo sapiens) (P10242 whole entry, looked up): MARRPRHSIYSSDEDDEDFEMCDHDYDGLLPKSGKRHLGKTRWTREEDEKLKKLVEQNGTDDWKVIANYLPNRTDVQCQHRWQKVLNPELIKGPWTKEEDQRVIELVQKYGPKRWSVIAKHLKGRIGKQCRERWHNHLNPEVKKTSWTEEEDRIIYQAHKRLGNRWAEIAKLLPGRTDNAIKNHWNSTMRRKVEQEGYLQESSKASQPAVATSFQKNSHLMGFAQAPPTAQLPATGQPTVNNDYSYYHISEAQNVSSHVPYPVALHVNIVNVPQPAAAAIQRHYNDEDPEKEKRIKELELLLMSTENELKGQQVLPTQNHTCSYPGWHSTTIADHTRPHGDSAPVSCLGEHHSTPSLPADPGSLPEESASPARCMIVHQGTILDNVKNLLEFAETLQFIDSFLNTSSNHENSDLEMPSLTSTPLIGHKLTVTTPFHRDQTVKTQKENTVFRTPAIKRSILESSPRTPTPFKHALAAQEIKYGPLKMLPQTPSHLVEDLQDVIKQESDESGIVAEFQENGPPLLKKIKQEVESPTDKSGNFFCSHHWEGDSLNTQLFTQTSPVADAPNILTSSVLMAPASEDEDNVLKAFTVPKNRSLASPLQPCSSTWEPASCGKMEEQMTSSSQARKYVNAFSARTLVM
Chain of Bile acid receptor (Homo sapiens) (Q96RI1 whole entry, looked up, the tested form may be a part): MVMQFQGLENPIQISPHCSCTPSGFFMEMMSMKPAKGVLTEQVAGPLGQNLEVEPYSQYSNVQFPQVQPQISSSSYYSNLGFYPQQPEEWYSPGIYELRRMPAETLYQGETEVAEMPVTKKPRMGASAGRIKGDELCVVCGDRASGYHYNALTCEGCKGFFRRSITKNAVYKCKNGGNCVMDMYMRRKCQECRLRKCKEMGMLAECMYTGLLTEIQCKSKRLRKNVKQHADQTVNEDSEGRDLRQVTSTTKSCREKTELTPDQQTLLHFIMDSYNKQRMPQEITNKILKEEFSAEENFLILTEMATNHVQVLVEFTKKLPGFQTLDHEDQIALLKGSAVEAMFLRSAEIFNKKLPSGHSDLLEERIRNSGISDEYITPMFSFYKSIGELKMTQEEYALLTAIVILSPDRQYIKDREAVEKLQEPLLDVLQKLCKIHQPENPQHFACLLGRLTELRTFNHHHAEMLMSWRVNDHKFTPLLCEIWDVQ
Chain of Steroid hormone receptor ERR1 (Homo sapiens) (P11474 whole entry, looked up, the tested form may be a part): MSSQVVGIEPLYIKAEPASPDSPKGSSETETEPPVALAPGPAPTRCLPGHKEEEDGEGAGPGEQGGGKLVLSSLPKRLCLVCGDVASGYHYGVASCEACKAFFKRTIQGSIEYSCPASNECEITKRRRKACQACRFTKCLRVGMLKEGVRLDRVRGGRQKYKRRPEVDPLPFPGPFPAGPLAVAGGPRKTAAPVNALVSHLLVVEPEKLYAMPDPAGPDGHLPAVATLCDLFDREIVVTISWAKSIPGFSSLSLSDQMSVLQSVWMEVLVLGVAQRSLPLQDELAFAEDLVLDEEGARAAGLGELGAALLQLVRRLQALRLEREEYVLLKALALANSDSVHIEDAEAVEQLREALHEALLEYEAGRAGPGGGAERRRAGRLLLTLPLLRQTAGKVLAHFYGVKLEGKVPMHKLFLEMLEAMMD
Chain of Nuclear receptor subfamily 4 group A member 2 (Homo sapiens) (P43354 whole entry, looked up, the tested form may be a part): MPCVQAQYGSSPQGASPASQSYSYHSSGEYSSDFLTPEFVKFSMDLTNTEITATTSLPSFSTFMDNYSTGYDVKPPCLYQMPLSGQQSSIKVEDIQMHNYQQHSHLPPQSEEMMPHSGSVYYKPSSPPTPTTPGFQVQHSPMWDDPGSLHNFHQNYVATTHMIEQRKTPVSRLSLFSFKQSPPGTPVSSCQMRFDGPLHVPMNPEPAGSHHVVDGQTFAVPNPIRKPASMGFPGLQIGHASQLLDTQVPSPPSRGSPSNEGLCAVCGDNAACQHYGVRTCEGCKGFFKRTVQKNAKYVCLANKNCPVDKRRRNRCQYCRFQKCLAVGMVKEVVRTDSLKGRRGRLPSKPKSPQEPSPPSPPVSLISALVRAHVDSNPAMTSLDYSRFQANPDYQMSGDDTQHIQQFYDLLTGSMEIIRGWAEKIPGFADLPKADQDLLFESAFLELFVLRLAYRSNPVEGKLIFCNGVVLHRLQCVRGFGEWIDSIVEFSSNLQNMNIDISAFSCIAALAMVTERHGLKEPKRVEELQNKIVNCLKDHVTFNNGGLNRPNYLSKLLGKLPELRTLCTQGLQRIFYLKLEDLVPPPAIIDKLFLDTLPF
Chain of Nuclear receptor subfamily 1 group I member 3 (Homo sapiens) (Q14994 whole entry, looked up, the tested form may be a part): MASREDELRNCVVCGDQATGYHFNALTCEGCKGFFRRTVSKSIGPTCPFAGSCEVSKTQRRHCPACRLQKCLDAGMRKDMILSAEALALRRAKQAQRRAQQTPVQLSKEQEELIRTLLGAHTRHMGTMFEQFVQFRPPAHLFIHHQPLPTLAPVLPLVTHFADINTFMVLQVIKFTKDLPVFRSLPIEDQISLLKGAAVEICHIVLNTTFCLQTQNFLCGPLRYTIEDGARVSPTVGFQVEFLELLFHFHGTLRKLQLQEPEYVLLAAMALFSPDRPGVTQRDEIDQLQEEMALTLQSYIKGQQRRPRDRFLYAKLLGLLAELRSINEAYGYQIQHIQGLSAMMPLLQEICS
Chain of Nuclear respiratory factor 1 (Homo sapiens) (Q16656 whole entry, looked up): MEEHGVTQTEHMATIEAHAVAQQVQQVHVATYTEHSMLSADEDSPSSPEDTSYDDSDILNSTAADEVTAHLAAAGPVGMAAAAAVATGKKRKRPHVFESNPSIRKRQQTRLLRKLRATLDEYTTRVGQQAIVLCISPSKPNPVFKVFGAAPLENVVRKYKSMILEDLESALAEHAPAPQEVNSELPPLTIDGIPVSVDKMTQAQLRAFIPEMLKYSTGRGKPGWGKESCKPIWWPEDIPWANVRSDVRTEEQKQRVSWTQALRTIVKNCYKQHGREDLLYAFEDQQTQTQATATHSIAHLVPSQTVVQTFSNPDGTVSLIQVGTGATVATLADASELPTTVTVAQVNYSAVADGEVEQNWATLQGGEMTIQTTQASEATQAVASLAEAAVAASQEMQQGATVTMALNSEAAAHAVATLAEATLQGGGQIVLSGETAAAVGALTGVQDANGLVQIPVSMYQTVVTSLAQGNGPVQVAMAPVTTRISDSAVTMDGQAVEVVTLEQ
Chain of X-box-binding protein 1 (Homo sapiens) (P17861 whole entry, looked up): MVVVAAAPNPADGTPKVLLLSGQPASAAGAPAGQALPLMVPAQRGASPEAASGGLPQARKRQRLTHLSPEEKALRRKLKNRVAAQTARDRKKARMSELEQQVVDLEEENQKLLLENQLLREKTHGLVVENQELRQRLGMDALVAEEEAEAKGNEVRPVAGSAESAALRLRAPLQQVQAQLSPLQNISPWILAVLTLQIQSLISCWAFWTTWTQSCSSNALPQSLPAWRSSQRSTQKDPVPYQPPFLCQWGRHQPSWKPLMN
Chain of Estrogen receptor (Homo sapiens) (P03372 whole entry, looked up, the tested form may be a part): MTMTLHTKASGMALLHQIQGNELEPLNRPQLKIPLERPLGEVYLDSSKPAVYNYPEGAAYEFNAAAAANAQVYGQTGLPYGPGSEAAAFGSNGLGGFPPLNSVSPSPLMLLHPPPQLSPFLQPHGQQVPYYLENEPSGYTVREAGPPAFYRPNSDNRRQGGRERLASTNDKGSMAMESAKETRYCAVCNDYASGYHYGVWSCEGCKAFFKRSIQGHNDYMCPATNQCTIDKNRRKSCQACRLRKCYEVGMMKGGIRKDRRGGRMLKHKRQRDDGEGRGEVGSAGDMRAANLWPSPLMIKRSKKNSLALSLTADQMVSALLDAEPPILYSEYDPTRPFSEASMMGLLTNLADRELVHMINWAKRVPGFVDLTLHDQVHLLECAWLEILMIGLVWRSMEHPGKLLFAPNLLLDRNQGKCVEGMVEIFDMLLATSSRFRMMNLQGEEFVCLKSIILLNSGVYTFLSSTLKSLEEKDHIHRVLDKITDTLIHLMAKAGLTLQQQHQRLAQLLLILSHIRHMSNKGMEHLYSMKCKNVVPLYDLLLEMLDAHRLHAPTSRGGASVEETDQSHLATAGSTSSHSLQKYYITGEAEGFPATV
Chain of Glucocorticoid receptor (Homo sapiens) (P04150 whole entry, looked up, the tested form may be a part): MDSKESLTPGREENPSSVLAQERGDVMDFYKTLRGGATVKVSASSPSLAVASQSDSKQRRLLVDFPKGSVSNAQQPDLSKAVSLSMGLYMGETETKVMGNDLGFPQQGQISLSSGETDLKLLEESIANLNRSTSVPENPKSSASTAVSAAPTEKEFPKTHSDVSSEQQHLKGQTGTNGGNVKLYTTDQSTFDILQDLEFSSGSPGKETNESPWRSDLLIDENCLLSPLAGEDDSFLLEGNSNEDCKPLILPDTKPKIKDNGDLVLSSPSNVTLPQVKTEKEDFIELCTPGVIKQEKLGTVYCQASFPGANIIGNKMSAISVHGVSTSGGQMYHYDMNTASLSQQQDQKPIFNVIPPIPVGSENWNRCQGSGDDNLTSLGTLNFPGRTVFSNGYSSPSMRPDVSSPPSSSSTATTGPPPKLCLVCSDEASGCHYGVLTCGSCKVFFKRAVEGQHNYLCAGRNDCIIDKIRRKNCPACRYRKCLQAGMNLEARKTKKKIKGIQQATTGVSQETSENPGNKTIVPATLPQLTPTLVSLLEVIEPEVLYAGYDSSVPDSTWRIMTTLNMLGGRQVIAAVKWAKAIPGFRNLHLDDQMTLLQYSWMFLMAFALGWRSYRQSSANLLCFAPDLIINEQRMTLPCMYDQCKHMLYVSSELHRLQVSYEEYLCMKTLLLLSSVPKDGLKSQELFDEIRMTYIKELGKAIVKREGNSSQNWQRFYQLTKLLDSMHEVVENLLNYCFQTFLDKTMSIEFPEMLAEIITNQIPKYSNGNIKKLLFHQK

One may read the AC50 as the concentration giving half of the maximal activity seen. With `CC(C)(O)c1ccc(CNC(=O)c2cccnc2Oc2ccc3nonc3c2)cc1`, the call in test [1], in test [2], in test [4], in test [5], in [6] and in test [7] was inactive. Moreover, the outcome in test [9], in test [10], in [11], in test [12], in [13] and in [14] was inactive. The AC50 was 33.2 µM (active) in [3] and 48.6 µM (active) in [8].

In the case of `CO[C@H]1/C=C/O[C@@]2(C)Oc3c(C)c(O)c4c(O)c(c(/C=N/N5CCN(C)CC5)c(O)c4c3C2=O)NC(=O)/C(C)=C\C=C\[C@H](C)[C@H](O)[C@@H](C)[C@@H](O)[C@@H](C)[C@H](OC(C)=O)[C@@H]1C`, the outcome in [1], in test [2], in [3], in test [6], in test [7] and in test [15] was inactive. Also, the result in test [16], in test [17], in test [10], in [11], in [12] and in test [13] was inactive. Moreover, the call in test [14] was inactive. Also, the AC50 in test [3] is 1.38 µM (active).

As to `CC(C)(c1cc(Br)c(O)c(Br)c1)c1cc(Br)c(O)c(Br)c1`, the AC50 was 43.7 µM (active) in test [1]; 49 µM (active) and 58 µM (active) in test [2]; 22.1 µM (active) and 22.6 µM (active) in test [3]; 45.9 µM (active) and 42.9 µM (active) in test [7]; 53.3 µM (active) in test [14]. Moreover, the outcome in test [1], in test [4], in [6], in test [16], in test [18] and in test [8] was inactive. For the same compound, the compound was called inactive in test [19], in test [20], in test [10], in test [11], in test [12] and in test [13]. In addition, the call in test [14] was inactive.

`CCCCCCCCCCCO`: the compound was called inactive in [1], in test [2], in test [3], in [5], in test [7] and in test [16]. Also, the result in test [19], in [12], in [13] and in [14] was inactive. Further, the results for the AC50 in [15] and in test [11] were 158 µM (active) and 166 µM (active), respectively.
